Screens as filed in PubChem BioAssay.
Shown are actives, neighbours in structure and some others; about 0.45% of the full set was active somewhere.
Chronic BCR inh = inhibitors of chronic active B-cell receptor signaling; ABC-DLBCL IkBa-CBG/CBR reporter, luminescence ratio, 4 h; Potency, µM (top dose mostly 46.1 µM), for inactives: at the highest dose activity change, negative = inhibition, most hits filed as inhibitors; hit rate 0.05% among 340,000; AID 493014; active = well fitted inhibition curve with a large enough effect in the signal ratio, with a control signal flat, not every such curve was filed as active; inconclusive = small, poorly fitted or top-dose-only effect, or effect the other way, or a change in a side signal; the % refers to the signal ratio;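 also: plate controls were basal doxycycline-induced cells for no effect and cells given 10 µM MG132 for full effect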
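Concentration-response series (up to 46 uM) were applied to TMD8 dual-reporter cells for 4 h at 37C with doxycycline. Green/red ratio, after filter-overlap correction, defined %Activity; red signal alone was normalised to basal cells and zero luminescence.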
PGK inhibitor = blocks T. brucei phosphoglycerate kinase. Potency, µM (top dose mostly 57.5 µM), for inactives: top-dose activity change, negative = inhibition, most hits filed as inhibitors. AID 602233. P07378. PGK/GAPDH coupled, Kinase-Glo luminescence, 60 min. hit rate 0.043% among 380,000; also: % is scaled to controls: 0 for no effect and ±100 for the full control effect; nearly all actives have a fitted effect of over 60% in size
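Recombinant glycosomal PGK reaction used 1,3-bisphosphoglycerate generated in-well by GAPDH (100nM final) in 100mM TEA pH 7.6, 5mM MgCl2, 0.01% Tween-20. After 60 minutes at room temperature, ATP was read by Kinase-Glo Plus luminescence end-point.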
Anesthetic bind = candidate novel general anesthetic via apoferritin binding. P02791. apoferritin/1-aminoanthracene competitive binding, fluorescence. Potency, µM (doses to about 77.5 µM), for the others: top-dose activity change, negative = displacement, usual class: inhibitors. hit rate 0.074% among 350,000. AID 485281; also: % is scaled to controls: 0 for no effect and ±100 for the full control effect; nearly all actives have a fitted effect of over 20% in size
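Concentration-response curves derived by four-parameter Hill fitting of normalized fluorescence, where compounds displaced 1-AMA from 10 uM horse apoferritin following a brief 10 min room-temperature incubation; propofol titration acted as positive control.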
Pin1 inh = inhibitors of human Pin1; Q13526; Pin1 FP peptide displacement, HiFluor488, 10 min; Potency, µM (doses to about 115 µM), without a hit: at the top dose activity, negative = inhibition, actives largely listed as inhibitors; hit rate 0.009% among 390,000; AID 504891; active = well fitted inhibition curve with a large enough effect in the polarisation, with a control signal flat, not every such curve was filed as active; inconclusive = small, poorly fitted or top-dose-only effect, or effect the other way, or a change in a side signal; inactive = no such curve, though single readings can be large or run the other way; the % refers to the polarisation; also: % is scaled to controls: 0 for no effect and ±100 for the full control effect
Target sequence (Q13526 whole entry, looked up): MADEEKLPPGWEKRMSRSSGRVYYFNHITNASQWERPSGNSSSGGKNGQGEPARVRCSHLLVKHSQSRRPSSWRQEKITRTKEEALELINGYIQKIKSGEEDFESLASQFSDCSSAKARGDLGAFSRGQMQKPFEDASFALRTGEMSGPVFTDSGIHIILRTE
B2AR arrestin = agonists driving beta-arrestin recruitment to human beta2-adrenergic receptor | P07550 | beta-arrestin recruitment to beta2AR, cell-based reporter | Potency, µM (top dose mostly 46.1 µM), for inactives: top-dose activation, usual class: activators | hit rate 0.02% among 330,000 | AID 492947;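 also: 0% = DMSO controls and full agonism = EC100 isoproterenol or metaproterenol; nearly all actives have a fitted effect of over 65% in size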
Target sequence (P07550 whole entry, looked up): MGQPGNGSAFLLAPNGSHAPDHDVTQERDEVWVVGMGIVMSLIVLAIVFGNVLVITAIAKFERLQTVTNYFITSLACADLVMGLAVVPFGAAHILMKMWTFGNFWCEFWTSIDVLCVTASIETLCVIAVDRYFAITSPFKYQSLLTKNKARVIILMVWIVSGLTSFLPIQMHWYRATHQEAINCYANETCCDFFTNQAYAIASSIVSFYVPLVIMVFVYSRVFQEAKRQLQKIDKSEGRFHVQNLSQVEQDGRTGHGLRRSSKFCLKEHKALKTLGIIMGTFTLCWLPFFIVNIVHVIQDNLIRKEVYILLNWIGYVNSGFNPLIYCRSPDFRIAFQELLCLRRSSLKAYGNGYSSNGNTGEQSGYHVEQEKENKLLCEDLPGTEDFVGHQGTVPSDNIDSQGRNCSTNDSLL
FEN1 inh-1 = blocks human flap endonuclease 1. Potency, µM (doses to about 114 µM), without a hit: top-dose activity change, negative = inhibition, most hits filed as inhibitors. P39748. Recombinant FEN1 flap cleavage, fluorescence, 15 min. hit rate 0.35% among 390,000; also: % is scaled to controls: 0 for no effect and ±100 for the full control effect; nearly all actives have a fitted effect of over 65% in size
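Reaction started by adding substrate (50 nM final) to 10 nM enzyme after 15 min room-temperature compound preincubation. Reads at 0 and 15 min, with data normalized and fitted to a four-parameter Hill equation.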
FEN1 inh-2 = confirmation of human FEN1 inhibitors; shares compounds with FEN1 inh-1; FEN1 flap cleavage, TAMRA/BHQ2 fluorogenic DNA substrate; Potency, µM, most hits filed as inhibitors; hit rate 79% among 880; also: nearly all actives have a fitted effect of over 60% in size
* = called active by the depositor. Unless noted, calls follow the shape of the dose curve; as a rule, active = well fitted curve in the direction sought with a large enough effect; inconclusive = small, poorly fitted or top-dose-only effect, or another doubt; inactive = no such curve, though single readings can be large; an effect the other way counts as inactive or inconclusive. Potency is read from the fitted curve at half-maximal effect.

Screening CC(=O)N(\C=C/C=C/C=C1\Sc2ccccc2C1=O)c1ccccc1 returned Chronic BCR inh inconclusive, PGK inhibitor -18%, Anesthetic bind -8%, Pin1 inh inconclusive, B2AR arrestin 0%, FEN1 inh-1 inconclusive and FEN1 inh-2 inconclusive.
Screening O=C(Nc1ccccc1)Nc1nc(Nc2cc(F)cc(F)c2)nc(NC2CCCC2)n1 returned Pin1 inh -12%.
For O=C(O)c1cc(O)c2c(c1)C(=O)c1cc(O)cc(O)c1C2=O the results were Chronic BCR inh -10%, PGK inhibitor inconclusive, Anesthetic bind -8%, Pin1 inh inconclusive, B2AR arrestin 0%, FEN1 inh-1 inconclusive and FEN1 inh-2 inconclusive.
`CC1CCCC(NC(=O)COC(=O)c2ccc([N+](=O)[O-])o2)C1C` (stereo not given) gave Chronic BCR inh 3%, PGK inhibitor -5%, Pin1 inh -12%, B2AR arrestin 0% and FEN1 inh-1 inconclusive.
NCCNc1ncnc2ccc(-c3ccc4c(c3)OCO4)cc12 was read as Pin1 inh inconclusive and FEN1 inh-2 27*.
`O=C(NCc1ccccc1C(F)(F)F)c1cccc2c1C(=O)c1ccc(N3CCOCC3)cc1S2(=O)=O` gave Chronic BCR inh inconclusive, PGK inhibitor -1%, Pin1 inh inconclusive, B2AR arrestin 0% and FEN1 inh-1 -14%.
`Cc1cccc(NC(=O)CNC(=O)CCc2nc3sc4c(c3c(=O)[nH]2)CCCC4)c1C` gave Chronic BCR inh -2%, PGK inhibitor inconclusive, Pin1 inh inconclusive, B2AR arrestin 0%, FEN1 inh-1 79µM* and FEN1 inh-2 inconclusive.
`Cc1cc(C)c2cccc(N)c2n1` gave Chronic BCR inh -13%, PGK inhibitor -1%, Anesthetic bind -8%, Pin1 inh -3%, B2AR arrestin 0% and FEN1 inh-1 2%.
Screening COc1cccc(NS(=O)(=O)c2ccc3c(c2)C2C=CCC2C(c2ccc(C(=O)O)cc2)N3)c1 (stereo not given) returned Chronic BCR inh -7%, PGK inhibitor -28%, Anesthetic bind -6%, Pin1 inh inconclusive, B2AR arrestin 0%, FEN1 inh-1 35µM* and FEN1 inh-2 30*.
Screening COc1ccc(-c2nn(C)c3sc(C(=O)NCCN(C)C)cc23)cc1OC returned Chronic BCR inh -17%, PGK inhibitor -7%, Anesthetic bind -1%, Pin1 inh inconclusive, B2AR arrestin -1%, FEN1 inh-1 18µM* and FEN1 inh-2 30*.
COc1cc(O)c(C(C)=O)c(CC(=O)O)c1 was read as Chronic BCR inh 1%, PGK inhibitor 16µM*, Anesthetic bind -11%, B2AR arrestin 0%, FEN1 inh-1 22µM* and FEN1 inh-2 60*.
c1ccc(-c2nnnn2-c2ccccc2)cc1 was read as Chronic BCR inh -3%, PGK inhibitor -5%, Anesthetic bind -12%, Pin1 inh -6%, B2AR arrestin -1% and FEN1 inh-1 -1%.
Screening N#C/C(=C\c1ccc(OCc2ccc(F)cc2)cc1)C(=O)Nc1cccc(C(=O)O)c1 returned Chronic BCR inh inconclusive, PGK inhibitor inconclusive, Anesthetic bind -8%, Pin1 inh inconclusive, B2AR arrestin 0%, FEN1 inh-1 inconclusive and FEN1 inh-2 inconclusive.
CCNc1ccc2noc3c2c1C(=O)c1ccccc1-3 was read as Chronic BCR inh inconclusive, PGK inhibitor -1%, Anesthetic bind inconclusive, Pin1 inh inconclusive, B2AR arrestin 0%, FEN1 inh-1 50µM* and FEN1 inh-2 85*.
Screening CCOC(=O)C1=C(COC(=O)c2ccc([N+](=O)[O-])s2)NC(=O)NC1C (stereo not given) returned Chronic BCR inh -10%, PGK inhibitor -2%, B2AR arrestin 0%, FEN1 inh-1 inconclusive and FEN1 inh-2 4.3*.
Screening Cc1cc2c(s1)c1cnn(Cc3c(F)cccc3C(F)(F)F)c(=O)c1n2C returned Pin1 inh -4%.
`Cc1ccc(NC(=O)CN2C(=O)S/C(=C\c3cccn3-c3cccc(C(=O)O)c3)C2=O)cc1C` gave Chronic BCR inh 12%, PGK inhibitor inconclusive, Anesthetic bind -6%, B2AR arrestin 0%, FEN1 inh-1 inconclusive and FEN1 inh-2 60*.
O=C(CN1C(=O)N/C(=C\c2cccn2-c2cccc(C(=O)O)c2)C1=O)Nc1ccc(Cl)cc1 was read as FEN1 inh-2 60*.
For CCc1cc(C(=O)Cc2cnn(-c3ccccc3)c2)c(O)cc1O the results were Chronic BCR inh inconclusive, PGK inhibitor -4%, Anesthetic bind -20%, Pin1 inh 1%, B2AR arrestin 3% and FEN1 inh-1 inconclusive.
Screening N#Cc1cccc(NC(=O)CSc2sc3c(O)cc(=O)[nH]c3c2C#N)c1 returned Chronic BCR inh inconclusive, PGK inhibitor -2%, Anesthetic bind 0%, Pin1 inh inconclusive, B2AR arrestin 0% and FEN1 inh-1 inconclusive.
For O=c1[nH]c2ccc(S(=O)(=O)N3CCN(S(=O)(=O)c4c(F)cccc4F)CC3)cc2[nH]c1=O the results were Pin1 inh inconclusive and FEN1 inh-2 inconclusive.
For Cc1ccc2nc3[nH]c(=O)[nH]c(=O)c3c(N)c2c1 the results were PGK inhibitor -9%, Pin1 inh 3%, FEN1 inh-1 inconclusive and FEN1 inh-2 60*.
O=C(O)c1cccc2cccc(-c3c4ccc(=O)c(O)c-4oc4c(O)c(O)ccc34)c12 was read as PGK inhibitor 2.5µM*, FEN1 inh-1 3.2µM* and FEN1 inh-2 3.4*.
Screening COc1ccccc1C1c2c(ncn(-c3ccccc3)c2=N)Oc2ccc3ccccc3c21 (stereo not given) returned Pin1 inh 52% and FEN1 inh-2 11*.
